Measured values reported in PubChem BioAssay AID1159580 (chemical genetic matrix, 2015).
Among all 5,500 compounds or so, about 2,000 (36%) were called active. Roughly 18% stayed inconclusive and do not appear here. Cut-off read from the data, not from the text of the source: active = normalized growth mostly below about 0.91 (no sharp cut-off); inconclusive = no clear call, values can overlap the other calls; inactive = mostly above about 0.92. This is one part of the list.

Test: chemical genetic growth profiling, strain panel (AID 1159580);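 note: tested at 20 µM; growth read once vehicle control cultures reached saturation at 30 °C; 1 = growth at the plate median or of vehicle wells; lower values mean less growth of the strain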
Conditions: S. cerevisiae deletion strains, growth OD

Measured: normalized growth

O=[N+]([O-])/C=C/c1ccc(F)cc1
active: locus YAR019C, strain CDC15, stronger effect = lower value 0.0937 | locus YBL105C, strain PKC1, stronger effect = lower value 0.0926 | locus YBR135W, strain CKS1, stronger effect = lower value 0.0816 | locus YBR136W, strain MEC1, stronger effect = lower value 0.0978 | locus YBR160W, strain CDC28, stronger effect = lower value 0.091 | locus YDL017W, strain CDC7, stronger effect = lower value 0.0902 | locus YDL028C, strain MPS1, stronger effect = lower value 0.0982 | locus YDL101C, strain DUN1, stronger effect = lower value 0.107 | locus YDL108W, strain KIN28, stronger effect = lower value 0.102 | locus YDL132W, strain cdc53, stronger effect = lower value 0.0889 | locus YDL214C, strain PRR2, stronger effect = lower value 0.091 | locus YDR052C, strain DBF4, stronger effect = lower value 0.0848 | locus YDR054C, strain cdc34, stronger effect = lower value 0.0951 | locus YDR226W, strain ADK1, stronger effect = lower value 0.0885 | locus YDR477W, strain SNF1, stronger effect = lower value 0.1 | locus YER123W, strain YCK3, stronger effect = lower value 0.102 | locus YER133W, strain GLC7, stronger effect = lower value 0.0933 | locus YFL009W, strain cdc4, stronger effect = lower value 0.0899 | locus YFL029C, strain CAK1, stronger effect = lower value 0.0948 | locus YFR003C, strain YPI1, stronger effect = lower value 0.0906 | locus YFR019W, strain FAB1, stronger effect = lower value 0.0982 | locus YFR028C, strain CDC14, stronger effect = lower value 0.0877 | locus YGR040W, strain KSS1, stronger effect = lower value 0.104 | locus YGR052W, strain FMP48, stronger effect = lower value 0.113 | locus YGR092W, strain DBF2, stronger effect = lower value 0.0999 | locus YHR030C, strain SLT2, stronger effect = lower value 0.111 | locus YHR079C, strain IRE1, stronger effect = lower value 0.117 | locus YHR082C, strain KSP1, stronger effect = lower value 0.121 | locus YHR205W, strain SCH9, stronger effect = lower value 0.00904 | locus YIL147C, strain SLN1, stronger effect = lower value 0.0998 | locus YJL095W, strain BCK1, stronger effect = lower value 0.109 | locus YJL128C, strain PBS2, stronger effect = lower value 0.0952 | locus YJL157C, strain FAR1, stronger effect = lower value 0.0885 | locus YJR016C, strain ILV3, stronger effect = lower value 0.0868 | locus YJR066W, strain TOR1 (second series), stronger effect = lower value 0.0953 | locus YJR066W, strain TOR1, stronger effect = lower value 0.114 | locus YKL048C, strain ELM1, stronger effect = lower value 0.113 | locus YKL067W, strain YNK1, stronger effect = lower value 0.087 | locus YKL101W, strain HSL1, stronger effect = lower value 0.0964 | locus YKL193C, strain SDS22, stronger effect = lower value 0.0853 | locus YKL203C, strain TOR2, stronger effect = lower value 0.107 | locus YLR113W, strain HOG1, stronger effect = lower value 0.129 | locus YLR133W, strain CKI1, stronger effect = lower value 0.099 | locus YLR403W, strain SFP1, stronger effect = lower value -0.000358 | locus YML070W, strain DAK1, stronger effect = lower value 0.0913 | locus YMR001C, strain CDC5, stronger effect = lower value 0.0877 | locus YMR205C, strain PFK2 (second series), stronger effect = lower value 0.0893 | locus YMR277W, strain FCP1, stronger effect = lower value 0.0903 | locus YNL006W, strain LST8, stronger effect = lower value 0.0904 | locus YNL020C, strain ARK1, stronger effect = lower value 0.102 | locus YNL161W, strain CBK1, stronger effect = lower value 0.0853 | locus YNL183C, strain NPR1, stronger effect = lower value 0.124 | locus YNL207W, strain RIO2, stronger effect = lower value 0.091 | locus YNL222W, strain SSU72, stronger effect = lower value 0.0861 | locus YNL307C, strain MCK1 (second series), stronger effect = lower value 0.11 | locus YOL078W, strain AVO1, stronger effect = lower value 0.0833 | locus YOL136C, strain PFK27, stronger effect = lower value 0.0966 | locus YOR061W, strain CKA2, stronger effect = lower value 0.0873 | locus YOR119C, strain RIO1, stronger effect = lower value 0.112 | locus YOR231W, strain MKK1, stronger effect = lower value 0.106 | locus YOR329C, strain SCD5, stronger effect = lower value 0.0906 | locus YPL031C, strain PHO85, stronger effect = lower value 0.0996 | locus YPL153C, strain RAD53, stronger effect = lower value 0.101 | locus YPL204W, strain HRR25, stronger effect = lower value 0.102 | locus YPL209C, strain IPL1, stronger effect = lower value 0.0882 | locus YPL256C, strain CLN2, stronger effect = lower value 0.135 | locus YPR025C, strain CCL1, stronger effect = lower value 0.0876 | locus YPR106W, strain ISR1, stronger effect = lower value 0.0871 | locus YPR111W, strain DBF20, stronger effect = lower value 0.0892 | strain NNK1, stronger effect = lower value 0.096 | strain TSCII, stronger effect = lower value 0.0924
